# Source: publication PMC7862700, “An all-to-all approach to the identification of sequence-specific readers for epigenetic DNA modifications on cytosine”
# Key:
# Assay in all cases: DAPPL (digital affinity profiling via proximity ligation, sequencing); 10 mM Tris-HCl pH 7.5, 50 mM NaCl, 1 mM DTT, 4% glycerol, room temperature, 30 min; GST-TFs on glutathione beads, 16-mer random dsDNA library, 0.1% formaldehyde crosslink after washing; high values mean tight binding
# FLI1 = biological target: T1, FLI1 (Homo sapiens, UniProt Q01543 1-452); conditions: protein: recombinant; tags: N-terminal GST; dsDNA, one strand shown
# T1 sequence: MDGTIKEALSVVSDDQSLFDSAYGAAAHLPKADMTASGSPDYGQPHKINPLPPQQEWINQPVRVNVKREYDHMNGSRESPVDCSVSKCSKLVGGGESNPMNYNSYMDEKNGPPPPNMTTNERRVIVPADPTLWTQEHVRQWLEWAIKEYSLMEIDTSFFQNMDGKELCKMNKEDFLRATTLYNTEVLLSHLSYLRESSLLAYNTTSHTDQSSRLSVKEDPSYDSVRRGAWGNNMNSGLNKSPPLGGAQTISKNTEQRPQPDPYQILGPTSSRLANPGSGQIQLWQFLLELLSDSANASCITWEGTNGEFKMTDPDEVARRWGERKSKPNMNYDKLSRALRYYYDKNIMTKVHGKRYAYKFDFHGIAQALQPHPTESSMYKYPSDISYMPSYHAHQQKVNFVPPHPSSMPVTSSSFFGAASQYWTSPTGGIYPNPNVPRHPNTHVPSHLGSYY
# Method in brief: (§1)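 GST fusions of human transcription factors were expressed in yeast and captured with glutathione beads. Once given DNA barcodes and pooled alongside a tag-only sample, they were incubated for 30 min at room temperature with 200 nmole of a random double-stranded 16-mer DNA library in Tris/NaCl/DTT/glycerol buffer, then washed, crosslinked (0.1% formaldehyde), proximity-ligated, PCR-amplified and sequenced on an Illumina NextSeq500. The binding signal of each hexamer is its read frequency for a factor divided by its frequency for the tag-only sample.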
# ELK1 = biological target: T2, ELK1 (Homo sapiens, UniProt P19419 1-428); conditions: protein: recombinant; tags: N-terminal GST; dsDNA, one strand shown
# T2 sequence: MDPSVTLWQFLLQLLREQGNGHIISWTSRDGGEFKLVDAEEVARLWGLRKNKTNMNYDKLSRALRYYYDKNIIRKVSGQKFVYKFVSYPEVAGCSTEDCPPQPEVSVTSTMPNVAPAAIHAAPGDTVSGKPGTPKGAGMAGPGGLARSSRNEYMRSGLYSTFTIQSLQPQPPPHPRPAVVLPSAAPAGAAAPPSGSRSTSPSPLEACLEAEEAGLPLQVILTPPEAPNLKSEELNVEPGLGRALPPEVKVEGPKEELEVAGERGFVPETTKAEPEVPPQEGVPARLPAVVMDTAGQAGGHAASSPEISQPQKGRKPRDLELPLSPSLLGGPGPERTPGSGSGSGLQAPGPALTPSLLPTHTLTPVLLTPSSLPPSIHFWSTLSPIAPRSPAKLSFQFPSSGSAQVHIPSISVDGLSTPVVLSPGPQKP
# Method in brief: as §1
# GABPA = biological target: T3, GABPA (Homo sapiens, UniProt Q06546 1-454); conditions: protein: recombinant; tags: N-terminal GST; dsDNA, one strand shown
# T3 sequence: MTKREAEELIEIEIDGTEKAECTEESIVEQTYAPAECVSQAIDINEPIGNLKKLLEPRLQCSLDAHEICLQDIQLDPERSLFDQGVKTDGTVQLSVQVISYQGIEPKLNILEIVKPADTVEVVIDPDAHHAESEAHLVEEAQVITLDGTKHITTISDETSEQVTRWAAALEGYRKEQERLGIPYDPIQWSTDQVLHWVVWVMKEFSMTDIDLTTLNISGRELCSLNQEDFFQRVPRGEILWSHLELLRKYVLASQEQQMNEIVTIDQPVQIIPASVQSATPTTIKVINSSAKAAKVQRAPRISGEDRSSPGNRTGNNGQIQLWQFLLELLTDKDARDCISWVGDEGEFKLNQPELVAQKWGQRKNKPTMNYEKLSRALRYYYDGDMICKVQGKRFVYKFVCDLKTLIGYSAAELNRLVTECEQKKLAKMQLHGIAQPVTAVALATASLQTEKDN
# Method in brief: as §1
# ERG = biological target: T4, ERG (Homo sapiens, UniProt P11308 1-479); conditions: protein: recombinant; tags: N-terminal GST; dsDNA, one strand shown
# T4 sequence: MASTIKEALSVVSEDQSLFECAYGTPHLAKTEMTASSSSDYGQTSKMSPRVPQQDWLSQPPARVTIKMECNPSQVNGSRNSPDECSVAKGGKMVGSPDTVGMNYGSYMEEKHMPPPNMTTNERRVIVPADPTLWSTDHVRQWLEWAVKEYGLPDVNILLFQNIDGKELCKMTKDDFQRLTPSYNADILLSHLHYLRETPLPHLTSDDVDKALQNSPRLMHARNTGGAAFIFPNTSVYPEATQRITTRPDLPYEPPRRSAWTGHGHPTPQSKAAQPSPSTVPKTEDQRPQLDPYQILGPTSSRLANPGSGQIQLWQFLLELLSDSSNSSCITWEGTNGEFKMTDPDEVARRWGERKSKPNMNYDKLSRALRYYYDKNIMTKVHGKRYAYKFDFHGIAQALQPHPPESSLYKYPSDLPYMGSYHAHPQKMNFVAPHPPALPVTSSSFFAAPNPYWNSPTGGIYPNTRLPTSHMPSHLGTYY
# Method in brief: as §1
# ELF1 = ELF1 (Homo sapiens, UniProt P32519 1-619); conditions: protein: recombinant; tags: N-terminal GST; dsDNA, one strand shown
# Method in brief: as §1
# EHF = biological target: T5, EHF (Homo sapiens, UniProt Q9NZC4 1-300); conditions: protein: recombinant; tags: N-terminal GST; dsDNA, one strand shown
# T5 sequence: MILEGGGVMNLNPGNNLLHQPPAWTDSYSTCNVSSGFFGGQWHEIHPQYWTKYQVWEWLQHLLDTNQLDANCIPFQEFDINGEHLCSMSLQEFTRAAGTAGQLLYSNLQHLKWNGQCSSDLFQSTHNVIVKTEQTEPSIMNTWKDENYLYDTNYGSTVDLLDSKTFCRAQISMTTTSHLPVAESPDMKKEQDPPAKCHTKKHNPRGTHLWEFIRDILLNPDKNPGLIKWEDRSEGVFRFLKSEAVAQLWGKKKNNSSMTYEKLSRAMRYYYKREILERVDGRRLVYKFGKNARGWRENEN
# Method in brief: as §1
# SPI1 = SPI1 (Homo sapiens, UniProt P17947 1-270); conditions: protein: recombinant; tags: N-terminal GST; dsDNA, one strand shown
# Method in brief: as §1
# SPIB = SPIB (Homo sapiens, UniProt Q01892 1-262); conditions: protein: recombinant; tags: N-terminal GST; dsDNA, one strand shown
# Method in brief: as §1
# ELK3 = biological target: T6, ELK3 (Homo sapiens, UniProt P41970 1-407); conditions: protein: recombinant; tags: N-terminal GST; dsDNA, one strand shown
# T6 sequence: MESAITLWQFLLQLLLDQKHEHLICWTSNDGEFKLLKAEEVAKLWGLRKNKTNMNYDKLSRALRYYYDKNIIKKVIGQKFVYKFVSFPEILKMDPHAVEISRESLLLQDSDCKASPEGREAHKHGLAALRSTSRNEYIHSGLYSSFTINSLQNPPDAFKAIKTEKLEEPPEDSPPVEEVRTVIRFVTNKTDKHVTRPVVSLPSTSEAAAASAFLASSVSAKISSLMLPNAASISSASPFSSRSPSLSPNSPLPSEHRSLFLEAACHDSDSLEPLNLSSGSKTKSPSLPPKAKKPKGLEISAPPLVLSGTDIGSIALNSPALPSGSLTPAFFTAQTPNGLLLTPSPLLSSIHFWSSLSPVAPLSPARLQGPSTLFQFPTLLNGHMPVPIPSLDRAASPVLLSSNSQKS
# Method in brief: as §1
# FEV = biological target: T7, FEV (Homo sapiens, UniProt Q99581 1-238); conditions: protein: recombinant; tags: N-terminal GST; dsDNA, one strand shown
# T7 sequence: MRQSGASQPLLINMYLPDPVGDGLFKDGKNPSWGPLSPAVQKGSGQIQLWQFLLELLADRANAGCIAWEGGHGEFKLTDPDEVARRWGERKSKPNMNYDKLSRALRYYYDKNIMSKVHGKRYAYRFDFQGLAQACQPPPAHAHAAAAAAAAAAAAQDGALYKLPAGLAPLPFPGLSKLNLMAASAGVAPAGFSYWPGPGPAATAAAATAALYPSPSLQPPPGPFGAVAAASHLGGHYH
# Method in brief: as §1
# ETV5 = ETV5 (Homo sapiens, UniProt P41161 1-510); conditions: protein: recombinant; tags: N-terminal GST; dsDNA, one strand shown
# Method in brief: as §1
# HSF1 = HSF1 (Homo sapiens, UniProt Q00613 1-529); conditions: protein: recombinant; tags: N-terminal GST; chain copies: 3; dsDNA, one strand shown
# Method in brief: as §1
# SPIC = biological target: T8, SPIC (Homo sapiens, UniProt Q8N5J4 1-248); conditions: protein: recombinant; tags: N-terminal GST; dsDNA, one strand shown
# T8 sequence: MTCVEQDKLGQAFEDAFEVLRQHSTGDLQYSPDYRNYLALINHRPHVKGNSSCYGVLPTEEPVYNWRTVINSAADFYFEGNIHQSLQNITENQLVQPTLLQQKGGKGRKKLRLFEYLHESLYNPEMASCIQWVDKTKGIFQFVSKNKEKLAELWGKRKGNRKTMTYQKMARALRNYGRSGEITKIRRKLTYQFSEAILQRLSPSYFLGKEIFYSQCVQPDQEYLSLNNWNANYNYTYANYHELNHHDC
# Method in brief: as §1
# ELF4 = ELF4 (Homo sapiens, UniProt Q99607 1-663); conditions: protein: recombinant; tags: N-terminal GST; dsDNA, one strand shown
# Method in brief: as §1
# ELK4 = biological target: T9, ELK4 (Homo sapiens, UniProt P28324-2 1-405); conditions: protein: recombinant; tags: N-terminal GST; dsDNA, one strand shown
# T9 sequence: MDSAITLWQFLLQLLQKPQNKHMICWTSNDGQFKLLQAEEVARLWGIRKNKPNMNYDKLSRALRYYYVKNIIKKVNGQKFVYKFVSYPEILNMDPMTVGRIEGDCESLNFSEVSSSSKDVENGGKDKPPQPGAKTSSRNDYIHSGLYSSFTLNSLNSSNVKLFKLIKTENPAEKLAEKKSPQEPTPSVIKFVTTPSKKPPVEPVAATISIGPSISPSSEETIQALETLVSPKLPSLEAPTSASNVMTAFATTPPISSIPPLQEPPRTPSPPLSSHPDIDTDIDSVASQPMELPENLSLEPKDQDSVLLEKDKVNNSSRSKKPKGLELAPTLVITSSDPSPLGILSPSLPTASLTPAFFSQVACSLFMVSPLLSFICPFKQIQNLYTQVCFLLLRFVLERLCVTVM
# Method in brief: as §1
# ETV2 = biological target: T10, ETV2 (Homo sapiens, UniProt O00321 1-342); conditions: protein: recombinant; tags: N-terminal GST; dsDNA, one strand shown
# T10 sequence: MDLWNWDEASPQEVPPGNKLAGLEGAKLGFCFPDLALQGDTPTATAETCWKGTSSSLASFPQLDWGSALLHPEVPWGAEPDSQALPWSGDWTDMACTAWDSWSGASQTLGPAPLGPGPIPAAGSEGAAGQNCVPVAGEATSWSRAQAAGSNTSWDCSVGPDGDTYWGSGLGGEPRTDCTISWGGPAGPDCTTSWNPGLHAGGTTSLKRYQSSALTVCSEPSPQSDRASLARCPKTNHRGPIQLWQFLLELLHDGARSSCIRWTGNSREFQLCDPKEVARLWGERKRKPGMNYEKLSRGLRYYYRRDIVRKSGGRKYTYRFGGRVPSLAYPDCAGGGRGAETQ
# Method in brief: as §1
# ELF3 = biological target: T11, ELF3 (Homo sapiens, UniProt P78545 1-371); conditions: protein: recombinant; tags: N-terminal GST; dsDNA, one strand shown
# T11 sequence: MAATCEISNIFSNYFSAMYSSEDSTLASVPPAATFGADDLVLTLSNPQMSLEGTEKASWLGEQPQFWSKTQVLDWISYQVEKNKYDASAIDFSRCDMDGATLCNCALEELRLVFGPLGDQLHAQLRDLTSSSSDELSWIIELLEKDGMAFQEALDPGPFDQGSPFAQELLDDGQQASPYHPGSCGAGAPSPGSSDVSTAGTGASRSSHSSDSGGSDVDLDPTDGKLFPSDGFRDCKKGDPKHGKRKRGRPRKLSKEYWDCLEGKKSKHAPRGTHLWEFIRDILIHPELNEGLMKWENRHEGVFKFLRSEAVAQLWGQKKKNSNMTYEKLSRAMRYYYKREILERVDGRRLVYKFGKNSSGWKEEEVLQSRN
# Method in brief: as §1
# CRX = CRX (Homo sapiens, UniProt O43186 1-299); conditions: protein: recombinant; tags: N-terminal GST; dsDNA, one strand shown
# Method in brief: as §1
# ETV1 = ETV1 (Homo sapiens, UniProt P50549 1-477); conditions: protein: recombinant; tags: N-terminal GST; dsDNA, one strand shown
# Method in brief: as §1
# Chain of SPIB (Q01892 whole entry): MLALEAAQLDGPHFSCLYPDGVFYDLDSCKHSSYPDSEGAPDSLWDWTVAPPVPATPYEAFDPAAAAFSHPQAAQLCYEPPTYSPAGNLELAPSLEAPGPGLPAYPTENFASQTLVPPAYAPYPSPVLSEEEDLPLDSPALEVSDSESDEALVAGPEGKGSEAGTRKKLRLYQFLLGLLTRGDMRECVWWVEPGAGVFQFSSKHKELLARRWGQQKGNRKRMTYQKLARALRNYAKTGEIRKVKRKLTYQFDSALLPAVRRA
# Chain of HSF1 (Q00613 whole entry): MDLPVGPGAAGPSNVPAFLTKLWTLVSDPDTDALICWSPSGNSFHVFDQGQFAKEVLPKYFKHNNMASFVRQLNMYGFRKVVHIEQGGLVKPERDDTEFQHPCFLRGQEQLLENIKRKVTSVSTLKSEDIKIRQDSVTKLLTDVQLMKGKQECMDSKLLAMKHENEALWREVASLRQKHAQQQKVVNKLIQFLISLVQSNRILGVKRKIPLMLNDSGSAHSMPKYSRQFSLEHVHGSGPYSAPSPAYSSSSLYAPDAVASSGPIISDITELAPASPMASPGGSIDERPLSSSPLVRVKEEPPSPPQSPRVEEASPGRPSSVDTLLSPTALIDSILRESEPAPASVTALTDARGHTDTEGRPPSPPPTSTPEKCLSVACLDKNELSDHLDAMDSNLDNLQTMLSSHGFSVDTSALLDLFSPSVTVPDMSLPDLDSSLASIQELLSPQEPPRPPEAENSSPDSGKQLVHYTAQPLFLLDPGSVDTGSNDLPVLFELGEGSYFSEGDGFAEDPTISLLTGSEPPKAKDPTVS
# Chain of ETV5 (P41161 whole entry): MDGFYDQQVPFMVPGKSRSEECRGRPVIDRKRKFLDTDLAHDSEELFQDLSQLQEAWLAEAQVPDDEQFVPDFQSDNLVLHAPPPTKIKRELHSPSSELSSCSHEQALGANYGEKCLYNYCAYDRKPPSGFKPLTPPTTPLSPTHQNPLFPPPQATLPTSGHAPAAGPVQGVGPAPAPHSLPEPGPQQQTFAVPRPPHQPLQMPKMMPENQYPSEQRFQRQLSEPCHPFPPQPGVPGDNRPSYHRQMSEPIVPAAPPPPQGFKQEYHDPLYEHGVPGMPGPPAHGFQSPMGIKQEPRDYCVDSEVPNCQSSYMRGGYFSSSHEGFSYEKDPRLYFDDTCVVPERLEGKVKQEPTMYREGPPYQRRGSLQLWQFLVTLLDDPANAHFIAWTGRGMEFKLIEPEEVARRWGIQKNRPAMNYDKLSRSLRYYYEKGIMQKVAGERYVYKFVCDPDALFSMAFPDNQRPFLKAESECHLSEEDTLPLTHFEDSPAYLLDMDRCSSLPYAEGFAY
# Chain of ELF1 (P32519 whole entry): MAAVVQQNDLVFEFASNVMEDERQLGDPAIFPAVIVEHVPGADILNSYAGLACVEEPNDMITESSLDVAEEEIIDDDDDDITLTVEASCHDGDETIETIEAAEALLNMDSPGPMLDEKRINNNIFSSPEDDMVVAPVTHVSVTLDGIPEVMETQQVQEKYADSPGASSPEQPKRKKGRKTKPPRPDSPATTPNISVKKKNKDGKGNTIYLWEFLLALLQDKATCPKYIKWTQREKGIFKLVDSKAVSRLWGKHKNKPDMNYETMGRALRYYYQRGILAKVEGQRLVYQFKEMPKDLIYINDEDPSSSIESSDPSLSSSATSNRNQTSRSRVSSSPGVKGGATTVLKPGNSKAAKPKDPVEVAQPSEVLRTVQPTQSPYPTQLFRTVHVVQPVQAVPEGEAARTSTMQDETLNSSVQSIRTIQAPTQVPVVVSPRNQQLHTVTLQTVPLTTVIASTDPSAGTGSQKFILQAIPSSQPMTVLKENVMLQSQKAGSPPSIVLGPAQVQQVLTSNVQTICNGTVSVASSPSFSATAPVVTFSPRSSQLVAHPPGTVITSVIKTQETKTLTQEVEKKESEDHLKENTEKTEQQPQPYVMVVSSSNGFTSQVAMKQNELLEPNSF
# Chain of CRX (O43186 whole entry): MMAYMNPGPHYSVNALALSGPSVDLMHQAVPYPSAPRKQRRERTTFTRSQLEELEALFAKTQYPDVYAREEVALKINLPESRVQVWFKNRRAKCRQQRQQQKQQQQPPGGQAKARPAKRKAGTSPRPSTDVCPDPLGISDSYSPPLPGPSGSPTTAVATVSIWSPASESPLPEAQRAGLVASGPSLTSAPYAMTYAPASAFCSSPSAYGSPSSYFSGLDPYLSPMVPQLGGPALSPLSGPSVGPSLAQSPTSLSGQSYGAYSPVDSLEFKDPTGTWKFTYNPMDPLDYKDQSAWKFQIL
# Chain of ETV1 (P50549 whole entry): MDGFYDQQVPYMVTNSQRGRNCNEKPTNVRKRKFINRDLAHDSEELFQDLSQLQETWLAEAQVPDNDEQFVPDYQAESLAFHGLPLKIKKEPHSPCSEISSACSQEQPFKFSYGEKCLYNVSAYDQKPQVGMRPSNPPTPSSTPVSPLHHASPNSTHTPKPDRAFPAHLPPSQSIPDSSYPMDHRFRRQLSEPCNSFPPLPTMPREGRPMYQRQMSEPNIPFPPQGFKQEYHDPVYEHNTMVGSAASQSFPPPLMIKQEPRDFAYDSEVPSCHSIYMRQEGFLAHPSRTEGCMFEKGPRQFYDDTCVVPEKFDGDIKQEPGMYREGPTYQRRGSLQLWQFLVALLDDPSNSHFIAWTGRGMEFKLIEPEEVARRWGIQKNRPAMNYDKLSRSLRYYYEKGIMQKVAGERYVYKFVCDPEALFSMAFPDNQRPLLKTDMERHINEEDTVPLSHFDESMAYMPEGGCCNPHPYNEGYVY
# Chain of ELF4 (Q99607 whole entry): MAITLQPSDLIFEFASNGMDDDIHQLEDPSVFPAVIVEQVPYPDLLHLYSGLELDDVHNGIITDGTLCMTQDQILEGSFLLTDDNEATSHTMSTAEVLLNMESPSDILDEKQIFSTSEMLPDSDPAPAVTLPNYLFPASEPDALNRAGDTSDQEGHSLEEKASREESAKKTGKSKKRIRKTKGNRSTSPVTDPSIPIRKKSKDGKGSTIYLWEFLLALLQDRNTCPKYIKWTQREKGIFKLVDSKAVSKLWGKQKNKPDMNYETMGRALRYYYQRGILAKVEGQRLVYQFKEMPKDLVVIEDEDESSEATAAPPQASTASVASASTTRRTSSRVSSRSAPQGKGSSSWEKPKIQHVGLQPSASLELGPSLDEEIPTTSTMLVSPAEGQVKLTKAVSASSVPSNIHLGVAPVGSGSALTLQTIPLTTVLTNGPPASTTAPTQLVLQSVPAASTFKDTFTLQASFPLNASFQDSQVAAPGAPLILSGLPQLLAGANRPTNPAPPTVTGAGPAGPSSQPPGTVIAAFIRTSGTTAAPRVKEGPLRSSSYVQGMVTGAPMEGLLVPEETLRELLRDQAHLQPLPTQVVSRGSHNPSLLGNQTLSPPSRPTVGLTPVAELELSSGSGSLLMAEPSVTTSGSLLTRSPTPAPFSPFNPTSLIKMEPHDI
sequence,measurement,setting,value
GAATCC,binding signal,FLI1,"1.15 fold enrichment (6-mer frequency, TF over GST control)"
same,binding signal,ELK1,"1.09 fold enrichment (6-mer frequency, TF over GST control)"
same,binding signal,GABPA,"1.08 fold enrichment (6-mer frequency, TF over GST control)"
same,binding signal,ERG,"1.18 fold enrichment (6-mer frequency, TF over GST control)"
same,binding signal,ELF1,"1.13 fold enrichment (6-mer frequency, TF over GST control)"
same,binding signal,EHF,"1.14 fold enrichment (6-mer frequency, TF over GST control)"
same,binding signal,SPI1,"1.14 fold enrichment (6-mer frequency, TF over GST control)"
same,binding signal,SPIB,"1.11 fold enrichment (6-mer frequency, TF over GST control)"
same,binding signal,ELK3,"1.08 fold enrichment (6-mer frequency, TF over GST control)"
same,binding signal,FEV,"1.13 fold enrichment (6-mer frequency, TF over GST control)"
same,binding signal,ETV5,"1.17 fold enrichment (6-mer frequency, TF over GST control)"
same,binding signal,HSF1,"1.21 fold enrichment (6-mer frequency, TF over GST control)"
same,binding signal,SPIC,"1.1 fold enrichment (6-mer frequency, TF over GST control)"
same,binding signal,ELF4,"1.12 fold enrichment (6-mer frequency, TF over GST control)"
same,binding signal,ELK4,"1.19 fold enrichment (6-mer frequency, TF over GST control)"
same,binding signal,ETV2,"1.09 fold enrichment (6-mer frequency, TF over GST control)"
same,binding signal,ELF3,"1.02 fold enrichment (6-mer frequency, TF over GST control)"
same,binding signal,CRX,"1.19 fold enrichment (6-mer frequency, TF over GST control)"
same,binding signal,ETV1,"1.13 fold enrichment (6-mer frequency, TF over GST control)"
